Test results: PubChem BioAssay (NCATS)
Records with an inconclusive call do not appear. Where a call stands in place of a potency, no number is given. Activity calls are given as the source filed them. Unless noted, calls come from the whole dose curve; as a rule, active = well fitted curve in the direction sought with a large enough effect; inconclusive = small, poorly fitted or top-dose-only effect, or another doubt; inactive = no such curve, though single readings can be large; an effect the other way counts as inactive or inconclusive.

What was measured:
[1] = qHTS drug screen for cell cycle checkpoint inhibitors in PARPi-resistant BRCA-mutant ovarian cancer cell lines. (AID 1963452; calls by dose curve; note: potency is the fitted concentration of half-maximal effect); details: PEO1/OlaR viability, CellTiter-Glo luminescence, 96 h; for Z-AUC: stronger effect = lower value
In short: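 PEO1, PEO4 and PEO1/OlaR ovarian cancer cells, 600 per well, exposed 96 h at 37C to a dilution series. Viability read by CellTiter-Glo luminescence, normalized to DMSO and empty wells; activity summarized as Z-AUC.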

[2] = qHTS for identification of novel therapeutic agents for treatment of microphthalmiaassociated transcription factor (MiT) renal cell carcinoma (RCC) (AID 1963991; calls by dose curve; note: potency is the fitted concentration of half-maximal effect); details: CellTiter-Glo, 48 h; for z-score: stronger effect = lower value
In short: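 Three TFE3-fusion RCC lines (UOK109, UOK124, UOK145), 500 cells/well in complete medium, were treated with MIPE 4.0 compounds for 48 hours at 37 C. Viability was by CellTiter-Glo luminescence, normalized to DMSO (100%) and empty wells (0%); curves fitted over 11 concentrations.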

[3] = qHTS profiling for inhibitors of Plasmodium falciparum proliferation (AID 504749); note: nearly all actives have a fitted effect of over 60% in size; details: P. falciparum in erythrocytes, SYBR Green DNA, 72 h, at 28.7 µM (top of the series)
In short: (§1)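 Readout was DNA-dye fluorescence from lysed cultures, ex 485/em 535 nm. Parasitized red cells had grown 72 h with compound; data scaled between 0.29 uM artemisinin and DMSO wells and corrected using vehicle-only plates.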

3D7 = experiment: as above; details: P. falciparum in erythrocytes, SYBR Green DNA, 72 h; series mostly up to 28.7 µM
In short: as §1

7G8 = experiment: as above; details: P. falciparum in erythrocytes, SYBR Green DNA, 72 h; series mostly up to 28.7 µM
In short: as §1

AA1029 = experiment: as above; details: P. falciparum in erythrocytes, SYBR Green DNA, 72 h; series mostly up to 28.7 µM
In short: as §1

AS120 = experiment: as above; details: P. falciparum in erythrocytes, SYBR Green DNA, 72 h; series mostly up to 28.7 µM
In short: as §1

ATS189 = experiment: as above; details: P. falciparum in erythrocytes, SYBR Green DNA, 72 h; series mostly up to 28.7 µM
In short: as §1

ATS95 = experiment: as above; details: P. falciparum in erythrocytes, SYBR Green DNA, 72 h; series mostly up to 28.7 µM
In short: as §1

CP185 = experiment: as above; details: P. falciparum in erythrocytes, SYBR Green DNA, 72 h; series mostly up to 28.7 µM
In short: as §1

CP191 = experiment: as above; details: P. falciparum in erythrocytes, SYBR Green DNA, 72 h; series mostly up to 28.7 µM
In short: as §1

CP192 = experiment: as above; details: P. falciparum in erythrocytes, SYBR Green DNA, 72 h; series mostly up to 28.7 µM
In short: as §1

CP194 = experiment: as above; details: P. falciparum in erythrocytes, SYBR Green DNA, 72 h; series mostly up to 28.7 µM
In short: as §1

CP201 = experiment: as above; details: P. falciparum in erythrocytes, SYBR Green DNA, 72 h; series mostly up to 28.7 µM
In short: as §1

CP203 = experiment: as above; details: P. falciparum in erythrocytes, SYBR Green DNA, 72 h; series mostly up to 28.7 µM
In short: as §1

CP211 = experiment: as above; details: P. falciparum in erythrocytes, SYBR Green DNA, 72 h; series mostly up to 28.7 µM
In short: as §1

C2A = experiment: as above; details: P. falciparum in erythrocytes, SYBR Green DNA, 72 h; series mostly up to 28.7 µM
In short: as §1

[4] = target: Nuclear receptor subfamily 1 group I member 2 (Homo sapiens) (UniProt O75469); experiment: Dual reporter qHTS for agonist of Pregnane X Receptor (hPXR) against the NCATS DSHEA and TCM libraries: Luminescence readout (AID 1920059); details: hPXR dual reporter cells, luciferase luminescence agonist; series mostly up to 40 µM
Sequence of Nuclear receptor subfamily 1 group I member 2 (Homo sapiens) (O75469 whole entry, looked up): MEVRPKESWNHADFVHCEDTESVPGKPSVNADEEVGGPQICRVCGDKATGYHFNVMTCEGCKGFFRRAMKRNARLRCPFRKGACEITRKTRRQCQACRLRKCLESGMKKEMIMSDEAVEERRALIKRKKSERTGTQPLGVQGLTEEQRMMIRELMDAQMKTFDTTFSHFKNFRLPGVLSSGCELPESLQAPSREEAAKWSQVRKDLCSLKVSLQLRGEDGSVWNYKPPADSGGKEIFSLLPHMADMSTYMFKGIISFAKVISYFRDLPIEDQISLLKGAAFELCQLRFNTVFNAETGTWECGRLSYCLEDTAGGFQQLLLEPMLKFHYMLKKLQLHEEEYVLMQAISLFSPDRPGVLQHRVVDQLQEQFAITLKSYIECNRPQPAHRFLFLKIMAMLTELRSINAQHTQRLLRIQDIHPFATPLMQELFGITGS
In short: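 hPXR-Luc HepG2 cells, 2000/well in 5% charcoal-stripped FBS medium, attached 5 h, then exposed 24 h at 37C to compounds. Viability by CellTiter-Fluor, then luciferase luminescence with ONE-Glo.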

[5] = target: Nuclear receptor subfamily 1 group I member 2 (Homo sapiens) (UniProt O75469); experiment: Dual reporter qHTS for antagonist of Pregnane X Receptor (hPXR) against the NCATS DSHEA and TCM libraries: Luminescence Readout (AID 1920060); details: hPXR dual reporter cells, luciferase luminescence, antagonist mode; series mostly up to 40 µM;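 note: HepG2 cells carrying hPXR luciferase reporter stimulated with rifampicin at 2 µM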
In short: (§2)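 hPXR-Luc HepG2 cells exposed 24 h at 37 C to compounds with 2 uM rifampicin in antagonist mode; luciferase luminescence measured by ONE-Glo, with CellTiter-Fluor viability read beforehand.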

[6] = Dual reporter qHTS for antagonist of Pregnane X Receptor (hPXR) against the NCATS DSHEA and TCM libraries: Fluorescence Readout (AID 1920061); details: PXR dual reporter cells, antagonist mode; series mostly up to 40 µM
In short: as §2

[7] = measured here: PEO1 parental Z-AUC
[8] = TFE3-RCC UOK109 viability, measured here: UOK109 Z-AUC
[9] = TFE3-RCC viability, measured here: UOK124 Z-AUC
[10] = TFE3-RCC viability, measured here: UOK145 Z-AUC

Q: For `COc1ccc(C2CNC(=O)C2)cc1OC1CCCC1` (configuration not stated), which Z-AUC [1] is on record?
A: -0.000894 (inactive)

Q: And the Z-AUC [1, 7]?
A: 0.813

Q: And the Z-AUC ([1]; measured here: PEO4 Z-AUC)?
A: 0.981

Q: And the z-score [2, 8]?
A: 0.4

Q: What about the z-score [2, 9] of the same molecule?
A: 0.743

Q: What about the z-score [2, 10] of the same molecule?
A: 0.539

Q: Which Potency [1] does the source give for `COC(=O)Nc1nc2ccc(C(=O)c3cccs3)cc2[nH]1` here?
A: 69.2 nM (active)

Q: What about the Z-AUC [1, 7] of the same molecule?
A: -1.94

Q: What about the Z-AUC ([1]; measured here: PEO4 Z-AUC) of the same molecule?
A: -1.92

Q: What about the Potency ([2]; TFE3-RCC UOK109 viability, active = Z-AUC below -0.8 in all three lines) of the same molecule?
A: 8.33 nM (active)

Q: And the z-score [2, 8]?
A: -2.2

Q: And the z-score [2, 9]?
A: -3.02

Q: What about the z-score [2, 10] of the same molecule?
A: -1.81

Q: And the activity, negative = inhibition ([3]; parasite line A)?
A: -6.79% (inactive)

Q: And the activity, negative = inhibition ([3]; parasite line B)?
A: 11.2% (inactive)

Q: What about the Potency (3D7) of the same molecule?
A: inactive

Q: What about the Potency (7G8) of the same molecule?
A: inactive

Q: And the Potency (AA1029)?
A: inactive

Q: And the Potency (AS120)?
A: inactive

Q: And the Potency (ATS189)?
A: inactive

Q: What about the Potency (ATS95) of the same molecule?
A: inactive

Q: What about the Potency (CP185) of the same molecule?
A: inactive

Q: What about the Potency (CP191) of the same molecule?
A: inactive

Q: What about the Potency (CP192) of the same molecule?
A: inactive

Q: And the Potency (CP194)?
A: inactive

Q: What about the Potency (CP201) of the same molecule?
A: inactive

Q: What about the Potency (CP203) of the same molecule?
A: inactive

Q: And the Potency (CP211)?
A: inactive

Q: With `Cc1ccccc1N1C(=O)c2cc(S(N)(=O)=O)c(Cl)cc2NC1C` (configuration not stated) as the molecule, how does the Z-AUC [1] read?
A: -0.939 (inactive)

Q: What about the Z-AUC [1, 7] of the same molecule?
A: -0.663

Q: And the Z-AUC ([1]; measured here: PEO4 Z-AUC)?
A: -0.859

Q: And the z-score [2, 8]?
A: 0.956

Q: What about the z-score [2, 9] of the same molecule?
A: 0.478

Q: What about the z-score [2, 10] of the same molecule?
A: -0.147

Q: Which results are given for `CC[N+](CC)(CC)CCOc1cccc(OCC[N+](CC)(CC)CC)c1OCC[N+](CC)(CC)CC`?
A: Z-AUC [1]: 0.722 (inactive); Z-AUC [1, 7]: 0.846; Z-AUC ([1]; measured here: PEO4 Z-AUC): 0.666; z-score [2, 8]: 0.0594; z-score [2, 9]: 0.771; z-score [2, 10]: -0.103; activity, negative = inhibition ([3]; parasite line A): -0.0275% (inactive); activity, negative = inhibition ([3]; parasite line B): 10.3% (inactive); Potency (3D7): inactive; Potency (7G8): inactive; Potency (AA1029): inactive; Potency (AS120): inactive; Potency (ATS189): inactive; Potency (ATS95): inactive; Potency (C2A): inactive; Potency (CP185): inactive; Potency (CP191): inactive; Potency (CP192): inactive; Potency (CP194): inactive; Potency (CP201): inactive; Potency (CP211): inactive

Q: With `Cn1c(=O)c2c(ncn2C)n(C)c1=O` as the molecule, how does the outcome [4] read?
A: inactive

Q: And the outcome [5]?
A: inactive

Q: And the outcome [6]?
A: inactive

Q: And the Z-AUC [1]?
A: 1.16 (inactive)

Q: And the Z-AUC [1, 7]?
A: 1.03

Q: And the Z-AUC ([1]; measured here: PEO4 Z-AUC)?
A: 1.21

Q: What about the z-score [2, 8] of the same molecule?
A: 0.696

Q: And the z-score [2, 9]?
A: 0.536

Q: What about the z-score [2, 10] of the same molecule?
A: 0.729

Q: And the activity, negative = inhibition ([3]; parasite line A)?
A: 6.06% (inactive)

Q: And the activity, negative = inhibition ([3]; parasite line B)?
A: 8.5% (inactive)

Q: What about the Potency (3D7) of the same molecule?
A: inactive

Q: And the Potency (AA1029)?
A: inactive

Q: And the Potency (AS120)?
A: inactive

Q: What about the Potency (ATS189) of the same molecule?
A: inactive

Q: What about the Potency (ATS95) of the same molecule?
A: inactive

Q: And the Potency (C2A)?
A: inactive

Q: And the Potency (CP185)?
A: inactive

Q: What about the Potency (CP191) of the same molecule?
A: inactive

Q: And the Potency (CP192)?
A: inactive

Q: And the Potency (CP194)?
A: inactive

Q: What about the Potency (CP201) of the same molecule?
A: inactive

Q: What about the Potency (CP211) of the same molecule?
A: inactive

Q: For `CN1CCN(C2=Nc3cc(Cl)ccc3Nc3ccccc32)CC1`, which Z-AUC [1] is on record?
A: 0.802 (inactive)

Q: And the Z-AUC [1, 7]?
A: 0.75

Q: What about the Z-AUC ([1]; measured here: PEO4 Z-AUC) of the same molecule?
A: 0.32

Q: Which results are given for `NS(=O)(=O)c1cc2c(cc1Cl)NCNS2(=O)=O`?
A: Z-AUC [1]: 1.17 (inactive); Z-AUC [1, 7]: 1.34; Z-AUC ([1]; measured here: PEO4 Z-AUC): 1.57; z-score [2, 8]: 0.106; z-score [2, 9]: 0.843; z-score [2, 10]: 0.437; activity, negative = inhibition ([3]; parasite line A): 1.79% (inactive); activity, negative = inhibition ([3]; parasite line B): 14.1% (inactive); Potency (3D7): inactive; Potency (7G8): inactive; Potency (AA1029): inactive; Potency (AS120): inactive; Potency (ATS189): inactive; Potency (ATS95): inactive; Potency (C2A): inactive; Potency (CP185): inactive; Potency (CP191): inactive; Potency (CP192): inactive; Potency (CP194): inactive; Potency (CP201): inactive; Potency (CP211): inactive
